Data reported in PubChem BioAssay (NCI).
About 83,000 compounds went through this panel and 20% of them were active in at least one assay; those are over-represented in the sample as a whole.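 Note: values are percent growth. 100 is the growth of untreated cells, values between 100 and 0 indicate rising inhibition; between -100 and 0 indicates cell death.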 Unmarked numbers belong to inactive results. The source made the active and inactive calls. Rule for the calls: active = growth percent below 10; inactive = the rest.

tested on: HL-60(TB) leukemia; assay: NCI-60 one-dose screen, 48 h (100 = growth as untreated, 0 = no growth, -100 = all killed); settings: 10 µM unless noted

| SMILES | growth |
| --- | --- |
| COc1ccc(C2CC(c3ccc(OC)c(OC)c3)=NN2C(=O)c2cc(OC)c(OC)c(OC)c2)cc1 (centres undefined) | 5.49% (active) |
| O=S(=O)(O)c1cc(O)c2c(N=Nc3ccc(Nc4ccccc4)c4c(S(=O)(=O)O)cccc34)cc(S(=O)(=O)O)cc2c1 | 82.7% |
| O=C(O)C(CCc1ccccc1)NCc1ccccc1 (centres undefined) | 110% |
| CN1CCN(Cc2ccc(NC(=O)c3cncc(C#Cc4cnc5ccc(Cl)nn45)c3)cc2C(F)(F)F)CC1 | -17.6% (active) |
| O=C(N/N=C/c1ccc(Cl)cc1)c1ccc(Cc2n[nH]c(=O)c3cccnc23)cc1 | 100% |
| N=C(N)c1ccc(-c2ccc(-c3ccc(Cl)cc3)o2)o1 | -53.5% (active) |
| Nc1cc(Cl)cc2cccnc12 | 72.3% |
| O=C1NCC2CCCC1C2 (centres undefined) | 98.6% |
| CCOC(=O)c1nn(C2CCCCO2)c2ccc(NC(=O)CSc3nc4ccccc4c(=O)[nH]3)cc12 (centres undefined) | 118% |
| CN(C)CCCC1(c2ccc(F)cc2)OCc2cc(-c3ccc4cc[nH]c4c3)ccc21 (centres undefined) | 27.6% |
| COC(=O)c1ccc(NC(=O)CSc2nc(-c3ccc(F)cc3)nc3ccccc23)cc1 | 94.3% |
| COc1c(Cl)cc(Cl)c2ccc(C=C3C(=O)N(C)C(=O)N(C)C3=O)nc12 | 98.1% |
| O=[N+]([O-])c1ccc([I+]c2ccccc2)cc1 | 21.5% |
| O=C(Nc1ccc(-n2cc(-c3ccncc3)c(-c3ccc(O)c(Cl)c3)n2)cc1)Nc1cccc(Cl)c1Cl | 78.8% |
| COc1ccc(NC(=O)/C=C(C)/C=C/C=C(C)/C=C/C2=C(C)CCCC2(C)C)cc1 | 5.62% (active) |
| CC(C)c1ccc(C(=O)OC(=O)c2ccc(C(C)C)cc2)cc1 | 51.3% |
| Cc1ccc(NC(=O)N2CCCCC2)cc1[N+](=O)[O-] | 104% |
| O=C(/C=C/c1cc2ccccc2[nH]c1=O)c1ccc(O)cc1 | 16% |
| CCN1C(=O)N(CC)C2Nn3c(s/c(=C4\C(=O)Nc5ccccc54)c3=O)=NC21 (centres undefined) | 27.8% |
| CCNc1nc(S(=O)(=O)CC)nc2ccccc12 | 91.8% |

| SMILES | growth |
| --- | --- |
| CCOC(=O)C(Cc1ccc(OC)cc1)C(=O)OCC | 3.77% (active) |
| CC(C)C/C(=N\NC(=O)c1ccncc1)c1cc(Cl)ccc1O | -32.3% (active) |
| CCOC(=O)c1sc(/N=C2\NC(=O)/C(=C/c3ccc(N4CCN(C)CC4)cc3)S2)nc1C | 100% |
| COc1ccc(/C=N/C2=C(C#N)C(c3ccc(N(C)C)cc3)c3ccc4ccccc4c3O2)cc1 (centres undefined) | 19.6% |
| Nc1nc(SCC2(CCl)COC2)c2[nH]cnc2n1 | 105% |
| CCCC(=O)OCC1OC(n2cnc3c(=S)nc[nH]c32)C(OC(=O)CCC)C1OC(=O)CCC (centres undefined) | 32.1% |
| COc1cc(-c2n[nH]nc2-c2ccc3c(c2)OCCO3)cc(OC)c1OC | -5.41% (active) |
| CCOc1ccc(Br)cc1/C=C(\C#N)c1ccc([N+](=O)[O-])cc1 | 91.6% |
| O=c1ccc2nc(-c3ccccc3)nn(-c3ccccc3)c-2c1 | -45.5% (active) |
| C[C@H](C(=O)N[C@@H](Cc1ccc(-c2ccccc2)cc1)C(=O)NC1CC(C)(C)NC(C)(C)C1)c1ccc(-c2ccccc2)c(F)c1 | -59.1% (active) |
| O=[N+]([O-])c1ccc(NC(=S)N/N=C/c2cc3ccccc3n3nnnc23)cc1 | 27.4% |
| COC(=O)[C@@]12OC[C@]34[C@H]([C@@H](O)[C@@H]1O)[C@@]1(C)[C@H](O)C(=O)C=C(C)[C@@H]1C[C@H]3OC(=O)C(OC(C)=O)[C@@H]24 (some centres undefined) | -59% (active) |
| CCOC(=O)c1ccc(N(CCC(=O)O)C(C)=O)cc1 | 117% |
| CC(=O)Nc1nc2c(c(N)c1C#N)C(c1cccc(Cl)c1)C1=C(CCCC1=O)N2c1sc2c(c1C#N)CCCC2 (centres undefined) | 5.89% (active) |
| CC1CCC2(C(=O)O)CCC3(C)C(=CCC4C5(C)CC(O)C(O)C(C)(CO)C5C(O)CC43C)C2C1C (centres undefined) | 118% |
| CC#CC(=O)N1CCC[C@H]1c1nc(-c2ccc(C(=O)Nc3ccccn3)cc2)c2c(N)nccn12 | 130% |
| COCCn1cc(-c2nc(-c3c[nH]c4ncccc34)cs2)c2ccccc21 | 76.9% |
| C/C(=C(\c1ccc(OCCCN(C)C)cc1)c1ccc(OC(=O)Cc2ccccc2)cc1)c1ccc(Cl)cc1 | 78% |
| COc1ccc(-c2cc(-c3cccnc3)nc3sc4c(=O)[nH]c(-c5ccc(Cl)cc5)nc4c23)cc1OC | 90.3% |
